High-throughput results from PubChem BioAssay.
RE007 growth inh – less growth of the S. pombe RE007 Vpr strain | Potency, µM (top dose mostly 92.2 µM), usual class: inhibitors | 360,000 compounds, 0.21% hits | AID 651644 | S. pombe RE007 Vpr strain, BacTiter-Glo ATP luminescence, 24 h; active = well fitted falling curve with a large enough effect; inconclusive = small, poorly fitted or top-dose-only effect; inactive = no such curve, though single readings can be large or run the other way; note: nearly all actives have a fitted effect of over 50% in size
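Fission yeast strain RE007, carrying one chromosomally integrated HIV-1 vpr copy, was seeded at OD 0.01 in PMG+AL medium with 23 nL pinned compound. After 24 h at 30 °C and 99% humidity, viability was read by BacTiter-Glo luminescence.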
AmpC inh detg – blocks E. coli AmpC beta-lactamase in detergent assay; P00811; 370,000 compounds, 0.041% hits; AmpC hydrolysis of nitrocefin, absorbance 480 nm, 0.01% Triton; AID 485294; Potency, µM (titrated, usually from 114 µM), actives largely listed as inhibitors; note: nearly all actives have a fitted effect of over 25% in size
Target sequence (P00811 whole entry, looked up): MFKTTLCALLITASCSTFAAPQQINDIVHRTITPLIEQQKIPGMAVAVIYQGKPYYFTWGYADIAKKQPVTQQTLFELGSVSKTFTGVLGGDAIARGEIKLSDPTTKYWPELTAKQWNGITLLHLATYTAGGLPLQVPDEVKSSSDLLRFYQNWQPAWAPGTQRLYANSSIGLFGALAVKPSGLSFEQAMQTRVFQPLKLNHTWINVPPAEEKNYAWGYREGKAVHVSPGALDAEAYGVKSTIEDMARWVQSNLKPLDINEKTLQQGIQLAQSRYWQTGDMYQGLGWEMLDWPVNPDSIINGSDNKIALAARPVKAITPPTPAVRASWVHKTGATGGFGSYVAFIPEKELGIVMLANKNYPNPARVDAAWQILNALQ
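20 mM phosphate pH 7.0 + 0.01% (detergent screen) or 0.0001% Triton X-100; 5.3 nM AmpC reagent; cpd preinc 15 min RT; nitrocefin (800 uM stock) to start; A480 q20 s × 4 min; Activity was normalised to no-enzyme and no-compound control wells.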
Sm TGR block – S. mansoni TGR enzyme inhibition | Q962Y6 | purified TGR, DTNB reduction, TNB absorbance 405 nm | Potency, µM (titrated, usually from 114 µM), usual class: inhibitors | 360,000 compounds, 3% hits; note: nearly all actives have a fitted effect of over 60% in size
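Kinetic colorimetric format: TGR-catalysed, NADPH-driven DTNB reduction monitored via TNB absorbance. Enzyme dispensed at 20 nM; compound exposure 15 min at room temperature before reaction start.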
AmpC inh no detg – AmpC beta-lactamase inhibition without detergent; P00811; AmpC nitrocefin hydrolysis, absorbance 480 nm, 0.0001% Triton; Potency, µM (titrated, usually from 57.1 µM), usual class: inhibitors; 330,000 compounds, 0.52% hits; AID 485341; note: nearly all actives have a fitted effect of over 20% in size
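20 mM phosphate pH 7.0 + 0.01% (detergent screen) or 0.0001% Triton X-100; 5.3 nM AmpC reagent; cpd preinc 15 min RT; nitrocefin (800 uM stock) to start; A480 q20 s × 4 min; Activity was normalised to no-enzyme and no-compound control wells.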
AMA1-RON2 inh – AMA1-RON2 (P. falciparum) interaction inhibition. AlphaScreen AMA1-biotinylated RON2 peptide binding. Potency, µM (top dose mostly 58.2 µM), usual class: inhibitors. 360,000 compounds, 0.2% hits; note: nearly all actives have a fitted effect of over 45% in size
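AMA1 (3D7) with his tag at 25 nM final met compounds first, then biotinylated RON2 peptide at 25 nM; detection used donor plus acceptor beads, 10 µg/mL apiece, read by AlphaScreen after 30 min at room temperature.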
A number is an active result; 0 = inactive; ? = inconclusive; - = not tested or not shown; ! = not active in a repeat; [ ] = remark or other dose. Rows were chosen to be rich in hits. Some 3.2% of all compounds tested hit in one or more screens of this group. Unless noted, calls come from the whole dose curve; as a rule, active = well fitted curve in the direction sought with a large enough effect; inconclusive = small, poorly fitted or top-dose-only effect, or another doubt; inactive = no such curve, though single readings can be large; an effect the other way counts as inactive or inconclusive.

SMILES	RE007 growth inh	AmpC inh detg	Sm TGR block	AmpC inh no detg	AMA1-RON2 inh
Cc1ccc(S(=O)(=O)Nc2cc(Cl)c3oc4c(c3c2)C(=O)CC(C)(C)C4)cc1	-	0	?	-	-
CCNC(=S)Nc1ccc(Cc2ccncc2)cc1	0	0	0	0	0
COc1ccc(CCNC(=S)NC(=O)c2ccccc2)cc1C	0	0	3.5µM	11µM	0
CN(C)c1c(-c2ccccc2)cc(-c2ccccc2)[nH]c1=O	-	0	16µM	0	-
CC1=NN(c2ccccc2)C(=O)/C1=C\C=C\c1ccccc1	0	0	0	0	6.3µM
CS(=O)(=O)N1N=C(c2cccs2)CC1c1ccco1 (stereo unspecified)	0	0	7.9µM	0	0
O=C(CCN1CCOCC1)c1ccc(Cl)cc1	40µM	0	0	0	0
O=C(c1ccco1)N1CCN(c2ccc([N+](=O)[O-])cc2F)CC1	0	0	35µM	0	0
Cc1ccc(NC(=O)CSc2nnc(COc3ccc(Cl)cc3)o2)c(C)c1	-	0	0	-	-
O=C(O)Cc1sc(N/N=C\c2ccccc2)nc1-c1ccccc1	0	?	2.2µM	?	0
COc1ccc(OC)c(Nc2nc(N)nc(CSc3nnc(N)s3)n2)c1	0	0	0	0	0
Cc1ccn2c(=O)nc(SCC(=O)NCc3ccco3)nc2c1	0	0	35µM	0	0
CCCNS(=O)(=O)c1ccc2nc(NC(=O)c3ccc(F)cc3)sc2c1	-	0	0	-	-
Cc1c(C(=O)N/N=C/c2ccc(Cl)cc2)[nH]c2ccc(Cl)cc12	?	0	0	14.1µM	0
Cc1c(C(c2ccccc2)c2c(C)n(C)n(-c3ccccc3)c2=O)c(=O)n(-c2ccccc2)n1C	0	0	0	0	0
CCn1c(SCC(=O)NCc2ccco2)nc2ccccc2c1=O	0	0	45µM	0	0
Cc1cccc(N2CCN(c3nc4ccccc4c4nnc(C)n34)CC2)c1C	-	0	0	-	-
COC(=O)C1=C(c2ccccc2)c2ccccc2S(=O)(=O)N1CC(=O)Nc1ccc(F)c(F)c1	-	0	0	-	-
COc1ccc(C2C3=C(CC(C)(C)CC3=O)Nc3c2c(=O)[nH]c(=O)n3Cc2ccccc2)cc1OC (stereo unspecified)	0	0	0	0	0
NC1(C#Cc2ccc3oc(=O)c(-n4cc(-c5ccsc5)nn4)cc3c2)CCCCC1	0	0	56µM	0	0
O=C(COC(=O)c1ccc(CO)cc1)Nc1ccc2ccccc2c1	0	0	0	0	0
CC1(C)CC(=O)C2=C(C1)N(Cc1ccco1)C(=O)C2(NC(=O)C1CCCCC1)C(F)(F)F (stereo unspecified)	0	0	32µM	0	0
O=C(/C=C/c1ccco1)NC(=S)Nc1ccccc1N1CCOCC1	0	0	32µM	0	0
CCc1ccc(NC(=O)CC2C(=O)N(c3cccc(C)c3)C(=O)N2Cc2ccco2)cc1 (stereo unspecified)	-	0	45µM	-	-
CSc1nnc(NC(=O)c2nc(S(=O)(=O)Cc3ccccc3F)ncc2Cl)s1	0	0	28µM	0	0
SMILES	RE007 growth inh	AmpC inh detg	Sm TGR block	AmpC inh no detg	AMA1-RON2 inh
N#Cc1nc(COc2ccc(-c3ccccc3)cc2)oc1NCCCN1CCOCC1	0	0	0	0	0
O=C(NCc1ccccc1Cl)c1ccc2c(c1)nnn2C1CCCC1	-	0	0	-	-
N/C(CS(=O)(=O)c1ccccn1)=N\OC(=O)c1ccccc1Cl	0	0	40µM	0	0
COc1ccccc1N1CCN(C(=O)c2cnn(C(C)(C)C)c2C2CCN(C(=O)OC(C)(C)C)CC2)CC1	-	0	0	-	-
COc1ccc(CCNC(=O)Cn2cc(C(=O)c3ccccc3)c(=O)c3ccc(C)nc32)cc1OC	-	0	0	-	-
COc1ccc(N2CCN(C(=O)c3cnc(N4CCCC4)nc3C)CC2)cc1	-	0	0	-	-
CCN1CCCc2cc(CN(CCN3CCOCC3)C(=S)Nc3cccc(C)c3)ccc21	0	0	0	0	14µM
O=C(CC(c1ccco1)S(=O)(=O)c1ccccc1)c1ccc(F)cc1 (stereo unspecified)	0	0	1.6µM	0	0
Cc1nnc(SCC(=O)N2N=C(c3ccc(Cl)cc3)CC2c2ccco2)[nH]c1=O (stereo unspecified)	?	0	13µM	0	0
CCOc1ccc(-c2nonc2NC(=O)COc2ccccc2)cc1	-	0	0	-	-
CCN(CC)S(=O)(=O)c1ccc(N2CCCCC2)c(NC(=O)/C(C#N)=C/c2ccc(OC)cc2)c1	0	0	0	4µM	0[11.6 µM]
Cc1cccc(N2C(=O)CC(Sc3nccc(C)n3)C2=O)c1 (stereo unspecified)	0	0	0	0	0
COC(=O)c1sc(N)c(C(=O)OC)c1Cn1ncc(Cl)c(Cl)c1=O	0	0	0.316µM	0	0
N#C/C(=C(/O)COC(=O)CSc1ccc(Cl)cc1)c1nc2ccccc2[nH]1	0	0	0	0	0
O=C1CCCc2[nH]c(=O)c(-c3nc(-c4cccc([N+](=O)[O-])c4)cs3)cc21	-	0	0	-	-
O=C(O)COc1ccccc1-c1nc(-c2ccccc2)c(-c2ccccc2)[nH]1	0	0	0	3.16µM	0
COc1cc(C(C(=O)NCC2CCCO2)N(C(=O)Cn2nnc3ccccc32)c2ccc(OC)c(OC)c2)ccc1O (stereo unspecified)	0	0	45µM	0	0
CC1(C)Cc2c(C#N)c(N3CCN(C(=O)c4ccccc4)CC3)nc(-c3ccco3)c2CS1	0	0	3.2µM	0	0
Cc1ccc(S(=O)(=O)NCc2ccc3[nH]c(C)cc3c2)cc1	0	0	11µM	0	0
c1ccc(Cc2noc(CN3CCN(C4CCc5ccccc5C4)CC3)n2)cc1 (stereo unspecified)	0	0	-	0	0
Cc1ccccc1CCNC(=O)C1CCN(S(=O)(=O)c2ccc3c(ccn3C)c2)CC1	-	0	0	-	-
O=C(O)CCN1C(=O)c2ccncc2C1=O	0	0	0	0	0
Cc1cc(SCC(=O)c2ccc(O)c(O)c2)nc2ccccc12	0	0	2.8µM	?	0
Cn1c(=O)c2c(SCC(=O)N3CCc4ccccc43)nc(-c3ccccc3Cl)nc2n(C)c1=O	-	0	0	-	-
c1coc(C2Nc3cccc4cccc(c34)N2)c1	-	0	7.9µM	?	-
SMILES	RE007 growth inh	AmpC inh detg	Sm TGR block	AmpC inh no detg	AMA1-RON2 inh
CCOC(=O)c1cc(-c2ccc(C)cc2)n(CC(=O)Nc2ccc(OC)cc2OC)c1C	-	0	0	-	-
Cc1ccc(Cn2ncc(Cl)c(Cl)c2=O)cc1	0	0	3.5µM	0	0
CCCOc1ccccc1C(=O)N1CCC(c2nc3ccccc3s2)CC1	-	0	0	-	-
O=C(c1ccccc1Cl)n1nc(-c2cccnc2)nc1NCc1ccc(F)cc1	-	0	0	-	-
O=S(=O)(c1ccccc1)N1N=C(c2ccc(Cl)cc2)CC1c1ccco1 (stereo unspecified)	0	?	40µM	0	0
O=C(CSc1cccc2cccnc12)NCc1ccco1	0	0	45µM	0	0
C#CCNC(=O)C1=C[C@@H](c2ccc(C(F)(F)F)cc2)C[C@@H](OCCCCO)O1	0	0	22µM	0	0
CCN(c1ccccc1C)S(=O)(=O)c1nnc(NC(=O)c2ccco2)s1	0	0	20µM!	0	0
